Tau ThT inhib – inhibitors of human tau fibril formation, thioflavin T binding | P10636 | recombinant tau K18 P301L, heparin-induced fibrillization, ThT fluorescence | Potency, µM (titrated, usually from 57.4 µM), without a hit: at the top dose activity, negative = inhibition, actives largely listed as inhibitors | 270,000 compounds, 2.1% hits; also: potency is read from the fitted curve at half-maximal effect; nearly all actives have a fitted effect of over 55% in size
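Recombinant human tau K18 fragment […] carrying P301L, 15 uM unlabeled plus 0.24 uM Alexa 594-labeled, was fibrillized with 20 uM heparin in 100 mM sodium acetate pH 7 for 6 hr at 37 C; 30 uM ThT fluorescence read after 1 hr.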
Tau FP inhib – tau fibrillization inhibition (FP) | 280,000 compounds, 0.39% hits | P10636 | Potency, µM (top dose mostly 57.7 µM), inactives show at the top dose activity, negative = inhibition, most hits filed as inhibitors | K18 P301L tau heparin fibrillization, Alexa594 FP, 6 h; also: potency is read from the fitted curve at half-maximal effect; nearly all actives have a fitted effect of over 55% in size
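FP of Alexa 594-tau after heparin (20 uM) induction. Substrate: human K18 P301L, 15 uM unlabeled, 0.24 uM labeled. Buffer 100 mM sodium acetate pH 7. 6 hr, 37 C.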
Coupling enz – coupling enzyme interference in Giardia aldolase counter-screen; activity change, negative = inhibition, % at 58.2 µM, hits read low; 290,000 compounds, 0.67% hits; coupling enzyme system counterscreen, AmpLite Red fluorescence; in the data active = activity change below about -30%
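Fluorescence at 525 nm excitation and 598 nm emission measured inhibition of the coupled detection system without aldolase. Compounds (at 57.5 uM final) were preincubated 10 min at room temperature with coupling enzyme reagent before a 20 min substrate/AmpLite Red step.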
Tau fluor counter – counter-screen for tau fibril formation inhibitors; tau K18 P301L (four-repeat tau fragment) Alexa594 fluorescence, heparin fibrillization; Potency, µM (doses to about 57.7 µM), for inactives: top-dose activity change, negative = decrease; 280,000 compounds, 0.93% hits; also: potency is read from the fitted curve at half-maximal effect; nearly all actives have a fitted effect of over 55% in size
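Human K18 P301L tau (15 uM unlabeled plus 0.24 uM Alexa 594-labeled, final) in 100 mM sodium acetate pH 7 was mixed with compound and 20 uM heparin and incubated 6 hr at 37 C.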
USP1-UAF1 inh – blocks the human USP1/UAF1 deubiquitinase complex. O94782. recombinant USP1/UAF1, Ub-Rhodamine cleavage fluorescence. Potency, µM (titrated, usually from 57.1 µM), inactives show top-dose activity change, negative = inhibition, usual class: inhibitors. 390,000 compounds, 0.23% hits; also: potency is read from the fitted curve at half-maximal effect; nearly all actives have a fitted effect of over 60% in size
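High-throughput fluorogenic screen: 1nM USP1/UAF1 complex, Ub-Rho substrate 150nM final, 50mM HEPES pH 7.8 with 0.5mM EDTA, 0.1 mg/ml BSA, 1mM TCEP and 0.01% Tween-20.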
Numbers without * were called inactive; i = inactive; ? = inconclusive; / = no result shown; [ ] = remark or other dose. A selection: hits, their analogues and other compounds. The true share with any hit is near 2.3%. Unless noted, calls follow the shape of the dose curve; as a rule, active = well fitted curve in the direction sought with a large enough effect; inconclusive = small, poorly fitted or top-dose-only effect, or another doubt; inactive = no such curve, though single readings can be large; an effect the other way counts as inactive or inconclusive. % is scaled to controls: 0 for no effect and ±100 for the full control effect.

SMILES | Tau ThT inhib | Tau FP inhib | Coupling enz | Tau fluor counter | USP1-UAF1 inh
CCCCC/C=C\C/C=C\C/C=C\C/C=C\CCCCCC(=O)NCCc1ccc(O)c(O)c1 | -17.1% | 16.9% | 3.6 | -22.0% | /
Cc1ccnc(Nc2nc(-c3ccccc3)cs2)c1 | / | / | 1.1 | / | -13.8%
COc1ccc2oc(-c3ccc(C)c(NC(=O)c4ccc(-c5ccccc5[N+](=O)[O-])o4)c3)nc2c1 | ? | -5.6% | / | -27.4% | -21.5%
CSC(=NC#N)N1CCN(C(=NC#N)SC)CC1 | 5.5% | 3.7% | 2.0 | 2.9% | -13.4%
O=S(=O)(Nc1ccc(-c2ccc(N3CCCC3)nn2)cc1)c1ccccc1Cl | -17.4% | 5.2% | / | -21.7% | -11.5%
CCc1ccc(NC(=O)C(=O)NCC(c2ccc3c(c2)OCO3)N2CCN(C)CC2)cc1 (configuration not stated) | 2.7% | 3.8% | / | -1.0% | -13.4%
COc1ccc2c(c1)OC1(O)COc3cc(OC)c(OC)cc3C1=C2 (configuration not stated) | 5.62µM* | ? | -5.1 | ? | /
O=C(N/N=C/c1cn(-c2cccs2)nc1-c1ccccc1)c1ccccc1Cl | -9.2% | ? | 0.4 | ? | -15.9%
Cc1ccc(CNC(=O)C2CCCN(c3nc4ccccc4n4cccc34)C2)cc1 (configuration not stated) | -4.2% | -2.8% | / | -13.0% | ?
CC(C)CC(=O)Nc1nnc(S(=O)(=O)N2CCc3ccccc32)s1 | 2.24µM* | 11.7% | 2.7 | ? | ?
CCOC(=O)c1noc2ncnc(N3CCN(c4ccccc4OC)CC3)c12 | -17.5% | -2.4% | / | -19.0% | -10.9%
CC1=NN(c2ccccc2)C(=O)/C1=C/c1cccs1 | ? | -4.8% | -5.6 | -14.7% | -27.9%
N#CC1=C(N)SC(N)=C(C#N)C1c1cccc(Oc2ccccc2)c1 | ? | -15.4% | -16.3 | ? | -3.1%
CC(=O)Nc1ccc(N=Nc2ccc(O)cc2)cc1 | 7.94µM* | 4.4% | -0.5 | -24.9% | -14.4%
COc1ccc(C(=O)c2c(C(F)(F)F)oc3c2C(=O)c2ccccc2C3=O)cc1 | ? | ? | -42.8* | ? | ?
O=C(NCCc1csc2nc(-c3ccccc3F)nn12)C(=O)Nc1cc(F)ccc1F | 3.6% | -6.3% | / | -6.5% | -14.8%
Cc1[nH][nH]c(=O)c1C(c1c(C)[nH][nH]c1=O)c1cn(Cc2ccc(Cl)c(Cl)c2)c2ccccc12 | 10µM* | ? | -49.1* | ? | 28.2µM*
O=C1c2sc3nc4ccccc4n3c2C(=O)N1c1ccccc1Cl | 28.2µM* | ? | -0.4 | -29.2% | -14.1%
CCC(=O)OCCNc1cc(Sc2nc3ccccc3s2)c2nonc2c1[N+](=O)[O-] | 7.94µM* | -11.6% | -13.0 | ? | ?
CC1=NN(c2ccccc2)C(=O)/C1=C/c1c(O)n(-c2ccc(F)cc2)[nH]c1=O | 4.47µM* | 12.4% | 7.2 | 12.6µM*[quencher] | -15.3%
CCCn1c(CNC(=O)c2ccc(F)cc2)nc2ccccc21 | -10.8% | -19.0% | / | -20.0% | -22.6%
O=c1c(-c2cc(F)cc(F)c2)nc2cnc(N3CCOCC3)nc2n1CCc1ccccc1 | / | / | 2.0 | / | /
Cc1cc(=O)n(CC(C)C)c(O)c1C#N | ? | -13.5% | -32.8* | -13.1% | ?
COc1ccc(C(=O)c2sc3nc(-c4ccc(F)cc4)ccc3c2N)cc1 | ? | -10.6% | / | ? | -25.4%
COc1ccc(NC(=O)CCCn2c(=O)c3cccn3c3ccccc32)c(OC)c1 | ? | -8.1% | / | -15.3% | -26.5%
Cc1cc[n+](C2=C([O-])c3ccccc3C(=O)/C2=N\S(=O)(=O)c2cccs2)cc1C | ? | -8.4% | -62.8* | -21.7% | -16.3%
C=CCN1C(=O)/C(=C/C=C2/N(CC)c3ccc(S(=O)(=O)N(C)C)cc3N2CC)SC1=S | ? | -12.2% | -9.3 | 2.3% | 28.2µM*
CCOC(=O)c1ccc(NC(=O)c2cn(-c3ccccc3)nc2-c2ccc(C)cc2)cc1 | -13.2% | 8.91µM* | / | ? | ?
O=C(O)CCCC(=O)Nc1ccc(N=Nc2ccccc2)cc1 | ? | -12.5% | 12.3 | -14.1% | ?
CC(=O)c1c(C)n(CCO)c2ccc(O)cc12 | 0.2% | 3.0% | 6.8 | -3.2% | -17.6%

Source: PubChem (National Center for Advancing Translational Sciences (NCATS))
